Test [1] deals with Rap guanine nucleotide exchange factor 3 (Homo sapiens) (UniProt O95398). The test is described as follows: Confirmatory qHTS for antagonist of cAMP-regulated guanine nucleotide exchange factor 3 (EPAC1) (AID 1645880). Further: nearly all actives have a fitted effect of over 55% in size. Further: potency means the concentration at half of the fitted maximal effect. In a few lines: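 Released BODIPY-GDP fluoresces less than Rap1-bound BODIPY-GDP; the signal is followed at 480/540 nm at 5-min intervals over 30 min, after 5 min at room temperature. Reactions contain 100 nM EPAC1, 250 nM RAP1B-BODIPY-GDP and 50 uM GDP; results are normalized to ATA and DMSO.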

Test [2] has the same target. The test is described as follows: Confirmatory qHTS for agonist of cAMP-regulated guanine nucleotide exchange factor 3 (EPAC1) (AID 1645881). Further: nearly all actives have a fitted effect of over 75% in size. Further: potency means the concentration at half of the fitted maximal effect.
Test [3] addresses Rap guanine nucleotide exchange factor 4 (Homo sapiens) (UniProt Q8WZA2). The test is described as follows: Confirmatory qHTS for agonist of cAMP-regulated guanine nucleotide exchange factor 4 (EPAC2) (AID 1645884).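 Further: nucleotide exchange releases bodipy-GDP from Rap1 and this lowers its fluorescence; nearly all actives have a fitted effect of over 65% in size.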 Further: potency means the concentration at half of the fitted maximal effect.
Test [4] has as its target Rap guanine nucleotide exchange factor 3 (Homo sapiens) (UniProt O95398). The test is described as follows: Counterscreen qHTS for antagonist of cAMP-regulated guanine nucleotide exchange factor 3 (EPAC1) (AID 1645888). An outline of the steps:
(§1)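 Rap1B-BODIPY-GDP 250 nM + GDP 50 uM; cpds 7-pt, final 9.74 nM–152 uM (activator mode) or from 7.32 nM upwards (inhibitor mode); RT; FI 480/540 nm at 5 and 30 min, then ± cAMP, reread.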

The target is the same in test [5]. The test is described as follows: Counterscreen qHTS for agonist of cAMP-regulated guanine nucleotide exchange factor 3 (EPAC1) (AID 1645889). Further: potency means the concentration at half of the fitted maximal effect; nearly all actives have a fitted effect of over 40% in size. An outline of the steps:
as §1

The target in test [6] is Tumor susceptibility gene 101 protein (Homo sapiens) (UniProt Q99816). Briefly: qHTS Assay for Iinhibitors of HIV-1 Budding by Blocking the Interaction of PTAP/TSG101: Hit Validation (AID 651600). Further: potency means the concentration at half of the fitted maximal effect; nearly all actives have a fitted effect of over 70% in size. In a few lines:
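Tsg101 binding domain 10 uM + FITC-PTAP peptide 50 nM (final), 10 mM HEPES pH 7.5/0.15 M NaCl/0.01% Tween 20/3 mM EDTA/0.1 mM TCEP; 20 min RT; FP read, FITC filters.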

The target of test [7] is Rap guanine nucleotide exchange factor 4 (Homo sapiens) (UniProt Q8WZA2). Briefly: Confirmatory qHTS for antagonist of cAMP-regulated guanine nucleotide exchange factor 4 (EPAC2) (AID 1645885). Further: nearly all actives have a fitted effect of over 25% in size.

Results filed as inconclusive are left out. The source made the active and inactive calls. The call rests on the fitted dose curve; in most records, active means well fitted curve in the direction sought with a large enough effect; inconclusive means small, poorly fitted or top-dose-only effect, or another doubt; inactive means no such curve, though single readings can be large; an effect the other way counts as inactive or inconclusive.

Rap guanine nucleotide exchange factor 3 (Homo sapiens), sequence (O95398 whole entry, looked up): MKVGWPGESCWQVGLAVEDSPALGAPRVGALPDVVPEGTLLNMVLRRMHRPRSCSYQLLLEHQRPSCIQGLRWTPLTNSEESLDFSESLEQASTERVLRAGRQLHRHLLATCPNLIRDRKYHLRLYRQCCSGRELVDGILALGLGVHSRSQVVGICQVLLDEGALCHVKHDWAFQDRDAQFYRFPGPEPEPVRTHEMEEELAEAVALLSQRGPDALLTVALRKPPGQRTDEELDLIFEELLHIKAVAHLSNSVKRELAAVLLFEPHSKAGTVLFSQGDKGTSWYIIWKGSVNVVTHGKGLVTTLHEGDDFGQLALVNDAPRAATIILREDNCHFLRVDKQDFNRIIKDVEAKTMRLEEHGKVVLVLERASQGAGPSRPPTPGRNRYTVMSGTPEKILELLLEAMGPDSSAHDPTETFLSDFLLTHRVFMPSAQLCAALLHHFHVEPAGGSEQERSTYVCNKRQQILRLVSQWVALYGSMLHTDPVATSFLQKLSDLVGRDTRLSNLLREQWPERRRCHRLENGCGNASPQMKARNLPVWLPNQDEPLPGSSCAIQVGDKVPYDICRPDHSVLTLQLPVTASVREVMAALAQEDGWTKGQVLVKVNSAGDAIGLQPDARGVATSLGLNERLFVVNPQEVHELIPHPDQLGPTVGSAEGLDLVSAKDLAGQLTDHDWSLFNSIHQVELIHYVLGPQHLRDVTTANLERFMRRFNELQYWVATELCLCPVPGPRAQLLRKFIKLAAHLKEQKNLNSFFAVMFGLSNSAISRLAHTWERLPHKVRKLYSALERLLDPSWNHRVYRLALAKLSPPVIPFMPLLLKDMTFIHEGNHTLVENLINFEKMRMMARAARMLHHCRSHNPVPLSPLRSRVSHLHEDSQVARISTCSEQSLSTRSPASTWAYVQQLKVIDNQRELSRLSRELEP
Rap guanine nucleotide exchange factor 4 (Homo sapiens), sequence (Q8WZA2 whole entry, looked up): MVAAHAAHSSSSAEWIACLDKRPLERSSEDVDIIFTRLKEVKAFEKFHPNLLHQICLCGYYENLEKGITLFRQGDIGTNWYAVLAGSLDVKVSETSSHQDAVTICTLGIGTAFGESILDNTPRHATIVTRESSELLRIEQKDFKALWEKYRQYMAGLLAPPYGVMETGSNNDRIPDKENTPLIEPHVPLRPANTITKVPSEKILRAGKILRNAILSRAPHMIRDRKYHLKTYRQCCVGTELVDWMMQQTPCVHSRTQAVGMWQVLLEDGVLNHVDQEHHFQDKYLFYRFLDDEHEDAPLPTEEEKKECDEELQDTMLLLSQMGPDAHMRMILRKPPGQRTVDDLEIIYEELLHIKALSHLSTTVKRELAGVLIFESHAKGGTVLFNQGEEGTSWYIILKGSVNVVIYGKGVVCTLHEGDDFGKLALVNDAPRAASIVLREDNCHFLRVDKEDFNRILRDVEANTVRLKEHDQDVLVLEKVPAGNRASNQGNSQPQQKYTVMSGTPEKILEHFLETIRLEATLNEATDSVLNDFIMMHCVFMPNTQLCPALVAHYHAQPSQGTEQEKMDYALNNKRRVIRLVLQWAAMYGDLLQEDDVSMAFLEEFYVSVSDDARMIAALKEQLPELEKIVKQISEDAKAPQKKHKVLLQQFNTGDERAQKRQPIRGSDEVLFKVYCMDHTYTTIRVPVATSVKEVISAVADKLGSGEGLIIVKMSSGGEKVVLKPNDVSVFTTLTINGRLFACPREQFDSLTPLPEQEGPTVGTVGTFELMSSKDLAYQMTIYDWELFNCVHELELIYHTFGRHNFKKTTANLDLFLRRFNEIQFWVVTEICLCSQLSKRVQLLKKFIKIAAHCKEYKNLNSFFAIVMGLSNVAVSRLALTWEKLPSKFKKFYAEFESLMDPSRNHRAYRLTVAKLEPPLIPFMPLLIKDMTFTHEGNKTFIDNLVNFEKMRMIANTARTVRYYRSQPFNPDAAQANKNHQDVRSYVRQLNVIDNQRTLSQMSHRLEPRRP
Tumor susceptibility gene 101 protein (Homo sapiens), sequence (Q99816 whole entry, looked up, the tested form may be a part): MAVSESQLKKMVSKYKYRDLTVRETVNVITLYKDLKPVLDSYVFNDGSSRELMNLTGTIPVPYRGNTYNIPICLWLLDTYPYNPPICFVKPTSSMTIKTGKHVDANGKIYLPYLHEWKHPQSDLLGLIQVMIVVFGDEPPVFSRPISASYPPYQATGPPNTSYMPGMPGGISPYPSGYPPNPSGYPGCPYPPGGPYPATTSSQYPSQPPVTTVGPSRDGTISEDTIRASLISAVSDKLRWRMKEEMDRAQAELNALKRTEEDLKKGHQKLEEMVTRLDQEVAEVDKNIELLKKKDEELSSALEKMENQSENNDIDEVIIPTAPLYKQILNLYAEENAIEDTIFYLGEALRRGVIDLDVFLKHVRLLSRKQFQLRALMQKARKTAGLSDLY

Consider `Cc1ccc(-n2c(O)c(/C=C/C=Nc3ccccc3)c(=O)[nH]c2=O)cc1`, for which the Potency result in test [1], in test [2] and in test [3] was “inactive” in each case. In addition, the outcome in test [4] was inactive. Further, the Potency in test [5] is 44.7 µM (active).
Regarding `O=[N+]([O-])c1ccc(NCc2ccccc2)c2nonc12`, the Potency in test [6] is 1.03 µM (active); in test [2] it was 8.91 µM (active); in test [3] it was 100 µM (active); in test [5], 22.4 µM (active). The Potency entry in test [1] and in test [7] was “inactive” in each case.
Take `Cc1cccc(N2C(=O)NC(=O)/C(=C\c3cc(C)n(-c4sc5c(c4C#N)CCCC5)c3C)C2=O)c1C`: in test [1], the Potency is 30.1 µM (active). The Potency entry in test [2] and in test [3] was “inactive” throughout. Further, the outcome in test [4] was inactive.

The values are drawn from PubChem BioAssay (NCATS).
